SKKanGAS inh – blocks kanamycin growth of S. pyogenes SKKanGAS strain; BacTiter-Glo, 6 h; inhibition, % at 7.5 µM; 300,000 compounds, 1.3% hits;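 active = mean replicate score, as percent of positive control median, at least 50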;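 also: strain carries kanamycin resistance gene driven by streptokinase promoter and grows in 40 µg/ml kanamycin; loss of luminescence reflects streptokinase promoter inhibition or plain growth inhibition; 0% = median of DMSO wells and 100% = positive control at its reference dose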
PfHsp90 yeast 2 – reduces growth (ATP signal) of yeast expressing P. falciparum Hsp90. 310,000 compounds, 0.32% hits. inhibition, % at 9.4 µM. S. cerevisiae expressing PfHsp90, BacTiter-Glo ATP, 48 h; yeast lacking PDR1 and PDR3 efflux regulators;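 active = every replicate shows inhibition above about 80%, whatever the replicate mean, limit read from the data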;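 also: 0% = DMSO neutral controls and 100% = 20 µM radicicol positive controls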
TIM10 inh – TIM10 yeast growth inhibition; 330,000 compounds, 1.4% hits; AID 463195; S. cerevisiae TIM10 strain growth, BacTiter-Glo luminescence, 24 h; inhibition, % at 10 µM;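 active = inhibition of 40% or more at the single tested concentration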;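 also: wild-type TIM10 isogenic control strain grown at permissive 25 °C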
tim10-1 inh – tim10-1 yeast growth inhibition | 330,000 compounds, 2.2% hits | AID 463190 | inhibition, % at 20 µM | S. cerevisiae tim10-1 ts strain growth, BacTiter-Glo, 24 h;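 active = inhibition of at least 40%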;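 also: mutant grown at 25 °C; 0% = DMSO wells with yeast and 100% = wells holding no yeast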
tim23-1 inh – tim23-1 yeast growth inhibition; S. cerevisiae tim23-1 growth, BacTiter-Glo luminescence, 24 h; inhibition, % at 20 µM; 330,000 compounds, 1.3% hits; AID 463212;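 active = growth inhibition of the mutant yeast at or above 50%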;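 also: temperature-sensitive mutant grown at 25 °C; plate controls were DMSO-treated mutant yeast for no effect and medium wells lacking yeast for full effect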
NALP1 yeast inh – blocks the NALP1 inflammasome reconstituted in yeast; inhibition, % at 10 µM; 280,000 compounds, 0.61% hits; AID 2071; S. cerevisiae NALP1/ASC/caspase-1 growth, X-gal OD620, 72 h; in the data active = inhibition mostly above about 24%, no sharp cut-off; inactive = mostly below about 32%
tim10-1 conf – tim10-1 yeast growth inhibition, confirmed | shares compounds with tim10-1 inh | 7,400 compounds, 56% hits | inhibition, % at 20 µM | AID 463213 | S. cerevisiae tim10-1 ts strain growth, BacTiter-Glo, 24 h;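 active = inhibition of yeast growth at or above a set limit in either of two repeat tests at 20 µM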;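 also: tim10-1 mutant grown at permissive 25 °C to find synthetic lethal compounds; 0% = DMSO yeast wells and 100% = medium wells without yeast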
TIM10 conf – TIM10 yeast growth inhibition, confirmed. shares compounds with TIM10 inh. S. cerevisiae tim10 strain growth, BacTiter-Glo luminescence, 24 h. inhibition, % at 10 µM. 4,600 compounds, 63% hits. AID 463215;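 active = inhibition of yeast growth at or above a set limit in either of two replicates at 10 µM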;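 also: this counterscreen used the strain with wild-type TIM10; 0% = yeast with DMSO and 100% = medium wells lacking yeast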
tim23-1 confirm – confirmation of tim23-1 mutant yeast growth inhibitors | shares compounds with tim23-1 inh | S. cerevisiae tim23-1 growth, BacTiter-Glo luminescence, 24 h | inhibition, % at 20 µM | 4,400 compounds, 83% hits | AID 463218;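 active = inhibition above about 39% in either of two replicate wells at 20 µM, limit read from the data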;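 also: temperature-sensitive tim23-1 mutant grown at 25 °C; 0% = DMSO wells with yeast and 100% = medium wells without yeast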
* = called active by the depositor; . = no result shown. An excerpt weighted towards active compounds, which were near 4.8% of everything screened.

SMILES	SKKanGAS inh	PfHsp90 yeast 2	TIM10 inh	tim10-1 inh	tim23-1 inh	NALP1 yeast inh	tim10-1 conf	TIM10 conf	tim23-1 confirm
Cc1ccc(/C=C/C(=O)NC2CCCCCCC2)o1	5	-8	46*	55*	52*	34	57*	38*	58*
Cc1ccc(NC(=O)COC(=O)COc2ccc3ccc(=O)oc3c2)cc1[N+](=O)[O-]	.	-4	-3	-3	4	.	.	.	.
COc1ccc(-c2nc(SCc3ccccc3)n(S(C)(=O)=O)n2)cc1	0	-9	33	17	11	16	.	.	.
Cc1ccc(N=Cc2c(C)[nH]n(-c3nc4ccccc4[nH]3)c2=O)cc1	66*	91*	44*	62*	65*	23	60*	-11	68*
CCSc1nc2ccccc2[nH]1	13	8	5	7	31	32	.	.	.
CCOC(=O)c1c(C)sc2c1N(C(=O)CCl)c1cc(Cl)ccc1S2	-3	.	21	43*	61*	26	43*	.	50*
NC(=O)c1ccc[n+]([C@H]2O[C@@H](COP(=O)([O-])OP(=O)(O)OC[C@H]3O[C@@H](n4cnc5c(N)ncnc54)[C@H](O)[C@@H]3O)[C@H](O)[C@@H]2O)c1	.	88*	59*	78*	71*	.	75*	45*	78*
COc1ccc(N2C(=O)C(Cl)=C(Oc3cccc(OC)c3)C2=O)cc1	.	2	75*	72*	53*	-6	57*	82*	4
Cc1ccc(Oc2nc(-c3cccnc3)nc3ccccc23)c([N+](=O)[O-])n1	7	-2	-3	13	-15	-2	.	.	.
COC(=O)COc1ccc(-c2ccccc2)cc1C=O	-3	-4	73*	66*	65*	20	60*	73*	83*
COc1ccc(NC(=O)CN2C(=O)COc3ccc(C)cc32)cc1	-4	1	-17	-20	-8	-1	.	.	.
O=C(CCl)N1c2ccccc2OCC1c1ccccc1 (stereo unspecified)	3	-34	28	39	46	38	.	.	.
O=C(N/N=C/c1ccccc1Br)C1CC1	-7	5	17	17	18	15	.	.	.
O=C1c2ccccc2C(=O)c2c(Nc3ccc(CCO)cc3)ccc(O)c21	83*	7	34	59*	57*	33	37*	.	51*
O=C(Nc1ccccc1)/C(=C/c1ccccc1)NC(=O)c1ccco1	1	11	8	-1	3	8	.	.	.
COc1ccccc1CNC(=O)c1c(N)n(CCCN2CCOCC2)c2nc3ccccc3nc12	30	15	.	.	.	12	.	.	.
CCOc1cc(/C=C(\C#N)C(N)=O)ccc1OS(=O)(=O)c1ccccc1	4	-8	31	48*	57*	15	38*	.	58*
COc1ccc(C(=O)c2c(C(F)(F)F)oc3c2C(=O)c2ccccc2C3=O)cc1	97*	-45	51*	55*	79*	53	52*	76*	73*
CCCCC(CC)CN=C(N)NC(N)=NCCCCCCN=C(N)NC(N)=NCC(CC)CCCC (stereo unspecified)	.	110*	94*	96*	88*	.	95*	96*	84*
CCCCc1c(C)c(C#N)c2nc3ccccc3n2c1NCCN(C)C	-7	18	52*	57*	65*	34*	63*	37*	69*
O=c1oc2ccccc2nc1/C=C(O)/C=C\c1ccccc1	-16	.	45*	58*	39	.	46*	44*	.
COc1ccc(Nc2ncnc3ccc(C)cc23)cc1	-1	0	6	28	22	5	.	.	.
COc1ccc(O)c(-c2cn[nH]c2-c2cccs2)c1	-2	.	4	4	4	13	.	.	.
O=C(Cn1c(=O)oc2ccccc21)Nc1ccc(Cl)cc1	3	-11	-14	-17	26	58	.	.	.
CCSc1ccccc1C(=O)Nc1ccc([N+](=O)[O-])cc1OC	-9	1	1	-2	30	8	.	.	.
SMILES	SKKanGAS inh	PfHsp90 yeast 2	TIM10 inh	tim10-1 inh	tim23-1 inh	NALP1 yeast inh	tim10-1 conf	TIM10 conf	tim23-1 confirm
CCCCOC(=O)Sc1nc2ccccc2o1	9	-45	64*	49*	74*	9	49*	43*	44*
Cc1cccc(NC(=O)C2CCCN2S(=O)(=O)c2ccc(Cl)cc2)n1 (stereo unspecified)	10	-2	-1	3	16	20	.	.	.
COc1ccc(CCNC(=S)NC(=O)c2ccccc2)cc1OC	-9	3	53*	48*	56*	-4	39*	31*	44*
O=C(Nc1cc(C(F)(F)F)ccc1-n1cncn1)c1ccc([N+](=O)[O-])o1	41	-36	47*	73*	54*	.	64*	57*	-16
CCc1ccc(S(=O)(=O)Nc2ccc(O)c3c(=O)cc(-c4ccccc4Cl)oc23)cc1	40	19	-2	-7	1	5	.	.	.
COc1ccc(NC(=O)CC2C(=O)N(c3cccc(C)c3)C(=O)N2C2CCCCC2)cc1 (stereo unspecified)	-1	.	11	40	23	-4	23	.	.
COc1ccc(Cn2cc3c(-c4ccc(F)cc4)nnc-3c3cc(OC)c(OC)cc32)cc1	.	-14	8	7	12	23	.	.	.
O=[N+]([O-])c1cc(S(=O)(=O)C(F)(F)F)ccc1Sc1nc2ccccc2[nH]1	99*	-16	58*	60*	68*	4	48*	51*	59*
COc1cc(/C=N/NC(=O)c2cccnc2)cc2c1OCO2	2	-7	5	5	9	20	.	.	.
CCN(CC(=O)Nc1cc(OC)ccc1OC)Cc1nc2ccccc2c(=O)[nH]1	-3	-45	3	15	14	-4	.	.	.
COc1ccc(CCNC(=O)CCS(=O)(=O)c2ccc3c(c2)CCN3C(C)=O)cc1OC	8	23	7	-1	26	3	.	.	.
Cc1occc1-c1nnc(SCC(=O)NC(C)(C)C)n1CC(C)C	-10	18	6	10	12	-25	.	.	.
CCOC(=O)c1[nH]c(C=O)c(C(=O)OCC)c1C	1	-12	67*	60*	76*	-1	50*	55*	80*
Cc1cc(=O)oc2c(C(=O)/C=C\c3cccs3)c(O)ccc12	12	-70	56*	54*	73*	24	79*	64*	66*
COc1cc(C(=O)NCCN=C2NS(=O)(=O)c3ccccc32)cc(OC)c1OC	-2	-10	-9	7	8	6	.	.	.
CCn1c(O)c(C2=c3ccccc3=NC2=O)c2cc(Br)ccc21	35	.	60*	61*	75*	19	51*	68*	69*

Source: PubChem BioAssay (several laboratories)
